Rows were chosen to be rich in hits. Some 19% of all compounds tested hit in one or more screens of this group.
DT40 TDP1 no CPT – qHTS for Inhibitors of human tyrosyl-DNA phosphodiesterase 1 (TDP1): qHTS in cells in absence of CPT; DT40 Tdp1-/- hTDP1 cells, no CPT, ATP luminescence, 48 h; Potency, µM (series often up to 46.2 µM), inactives show at the top dose activity change, negative = growth inhibition, usual class: inhibitors; 420,000 tested, 15% active; AID 686978, 2013; also: potency is read from the fitted curve at half-maximal effect; % is scaled to controls: 0 for no effect and ±100 for the full control effect; nearly all actives have a fitted effect of over 55% in size
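Luminescent ATP content (CellTiter-Glo) served as the growth readout. Knockout chicken DT40 cells expressing human TDP1 were exposed to compounds without camptothecin for a minimum 48 hr at 37 °C.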
TDP1 cell CPT – qHTS for Inhibitors of human tyrosyl-DNA phosphodiesterase 1 (TDP1): qHTS in cells in presence of CPT; chicken DT40 Tdp1-/-;hTDP1 cells + 20 nM CPT, ATP luminescence, 48 h; Potency, µM (titrated, usually from 46.2 µM), for the others: at the top dose activity change, negative = growth inhibition, usual class: inhibitors; 420,000 tested, 12% active; AID 686979, 2013; also: potency is read from the fitted curve at half-maximal effect; % is scaled to controls: 0 for no effect and ±100 for the full control effect; nearly all actives have a fitted effect of over 55% in size
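Cell growth measured by CellTiter-Glo luminescence after a minimum 48 h, 37 C compound exposure with 20 nM CPT in Tdp1-knockout DT40 cells stably expressing hTDP1, seeded 400/well; qHTS titration format.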
TGFb SMAD3 inh – qHTS for Inhibitors of TGF-b. 410,000 tested, 1.2% active. Potency, µM (top dose mostly 46.1 µM), for inactives: at the top dose activity, negative = inhibition, most hits filed as inhibitors. HepG2 CAGA-GFP TGF-b/SMAD3 reporter, GFP fluorescence, 18 h; TGF-beta stimulated, 500 pg/mL final; also: potency is read from the fitted curve at half-maximal effect; % is scaled to controls: 0 for no effect and ±100 for the full control effect; nearly all actives have a fitted effect of over 65% in size
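TGF-beta reporter screen: HEPG2 CAGA-GFP, 1% FBS, 500 pg/mL TGF-beta final, 18 h; per-cell GFP summed per well; curves fitted and categorized by class.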
TDP1 block – qHTS Assay for Inhibitors of Tyrosyl-DNA Phosphodiesterase (TDP1); recombinant TDP1, AlphaScreen DNA substrate cleavage; Potency, µM (series often up to 130 µM), without a hit: at the top dose activity change, negative = inhibition, actives largely listed as inhibitors; 350,000 tested, 0.28% active; AID 485290, 2010; also: potency is read from the fitted curve at half-maximal effect; % is scaled to controls: 0 for no effect and ±100 for the full control effect; nearly all actives have a fitted effect of over 40% in size
Target sequence (Q9NUW8 whole entry, looked up): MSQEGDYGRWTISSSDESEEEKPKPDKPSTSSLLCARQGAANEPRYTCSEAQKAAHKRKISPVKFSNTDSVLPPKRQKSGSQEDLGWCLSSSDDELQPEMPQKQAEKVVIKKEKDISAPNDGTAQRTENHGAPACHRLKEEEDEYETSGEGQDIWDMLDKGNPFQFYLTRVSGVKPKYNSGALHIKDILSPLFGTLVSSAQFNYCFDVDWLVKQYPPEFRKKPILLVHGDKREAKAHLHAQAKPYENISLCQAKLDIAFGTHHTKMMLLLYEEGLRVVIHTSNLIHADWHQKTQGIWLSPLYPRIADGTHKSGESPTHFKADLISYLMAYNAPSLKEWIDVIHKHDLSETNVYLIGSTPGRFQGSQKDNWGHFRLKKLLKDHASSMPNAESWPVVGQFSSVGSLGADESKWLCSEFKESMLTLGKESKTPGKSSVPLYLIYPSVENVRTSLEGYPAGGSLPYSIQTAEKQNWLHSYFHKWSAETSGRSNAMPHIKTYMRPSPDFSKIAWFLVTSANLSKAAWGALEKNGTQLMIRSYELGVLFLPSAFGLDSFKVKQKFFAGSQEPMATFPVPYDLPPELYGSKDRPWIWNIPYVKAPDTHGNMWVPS
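AlphaScreen read-out: signal falls as enzyme removes the 3' tyrosine-FITC from a 5'-biotinylated DNA oligo (15 nM, 5 min, RT). Enzyme was E. coli-made recombinant Tdp1 at 1 nM, exposed to compound for 15 min beforehand; beads 10 ug/ml, 10 min.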
HepG2 tox – qHTS for Inhibitors of TGF-b: Cytotox Counterscreen; HepG2 CAGA-GFP viability, ATP luminescence, 18 h; 410,000 tested, 0.76% active; Potency, µM (series often up to 46.1 µM), without a hit: at the highest dose activity change, negative = cytotoxicity, actives largely listed as cytotoxic; AID 588856, 2011; also: potency is read from the fitted curve at half-maximal effect
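HepG2 CAGA-GFP cells (1000/well, DMEM with 1% FBS) received compound, then TGF-beta at 500 pg/mL final, and were incubated 18 hours at 37 degrees C. Viability was read by CellTiter-Glo luminescence. Media-only wells were set as complete cell-killing and DMSO as no toxicity.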
IL1B secr inh – qHTS for Inhibitors of Inflammasome Signaling: IL-1-beta AlphaLISA Primary Screen. THP-1 LPS/ATP IL-1B secretion, AlphaLISA, 16 h; hits give low values. 360,000 tested, 4.7% active. AID 743279, 2014. activity change, % at 57.5 µM; in the data active = activity change below about -50%; inconclusive = mostly about -30% to -49%; also: % is scaled to controls: 0 for no effect and ±100 for the full control effect
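THP-1 cells pretreated 1 hr with compounds (up to 57.5 uM final), then stimulated with LPS (250 ng/mL final) plus ATP (1.25 mM final); secreted IL-1B measured by AlphaLISA after 16 hr, decreased signal indicating inhibition.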
An asterisk follows results filed as active; [ ] = remark or other dose. Unless noted, calls follow the shape of the dose curve; as a rule, active = well fitted curve in the direction sought with a large enough effect; inconclusive = small, poorly fitted or top-dose-only effect, or another doubt; inactive = no such curve, though single readings can be large; an effect the other way counts as inactive or inconclusive.

For O=S(=O)(NCC(c1ccco1)N1CCN(c2ccc(F)cc2)CC1)c1ccc(F)cc1 (stereo not given) the results were DT40 TDP1 no CPT inconclusive, TDP1 cell CPT 23µM*, TGFb SMAD3 inh -10%, TDP1 block 4%, HepG2 tox 5% and IL1B secr inh 25.
O=C(Nc1cccc(NC(=O)c2cccs2)c1)c1ccc(F)cc1 was read as DT40 TDP1 no CPT inconclusive, TDP1 cell CPT inconclusive, TGFb SMAD3 inh -13%, HepG2 tox -21% and IL1B secr inh -61*.
Screening CC(C)(C)c1ccc(OCC(O)CN(CCO)CC(O)Cn2ccc3ccccc32)cc1 (stereo not given) returned DT40 TDP1 no CPT inconclusive, TDP1 cell CPT inconclusive, TGFb SMAD3 inh 11µM*, TDP1 block 3%, HepG2 tox -74% and IL1B secr inh 0.
Screening COc1ccccc1CN(C)CC(=O)Nc1cccc(S(=O)(=O)N2CCCC2)c1 returned DT40 TDP1 no CPT 23µM*, TDP1 cell CPT inconclusive, TGFb SMAD3 inh -1%, TDP1 block 2%, HepG2 tox -17% and IL1B secr inh -16.
Screening Cc1ccc(Cn2nnc3c(=O)[nH]c(C4CCN(S(=O)(=O)c5ccc(S(=O)(=O)NC6CC6)cc5)CC4)nc32)cc1 returned DT40 TDP1 no CPT inconclusive, TDP1 cell CPT inconclusive, TGFb SMAD3 inh inconclusive, TDP1 block 4%, HepG2 tox -19% and IL1B secr inh inconclusive.
For C=CCCc1ccc(C#N)c(SCc2c(C(=O)OCC)c3cc(OC(C)=O)c(Br)cc3n2C)n1 the results were DT40 TDP1 no CPT 29µM*, TDP1 cell CPT 21µM*, TGFb SMAD3 inh inconclusive, TDP1 block -1%, HepG2 tox -1% and IL1B secr inh 12.
Screening CCOC(=O)[C@@H]1[C@H]2COc3ccc(Br)cc3[C@H]2N2C(=O)N(c3ccc(C(F)(F)F)cc3)C(=O)[C@]12C returned DT40 TDP1 no CPT 12µM*, TDP1 cell CPT inconclusive, TGFb SMAD3 inh -29%, TDP1 block 1%, HepG2 tox -5% and IL1B secr inh 7.
For C/C(=C\C(=O)c1ccc(Br)cc1)NNC(=O)c1ccccc1 the results were DT40 TDP1 no CPT 18µM*, TDP1 cell CPT inconclusive, TGFb SMAD3 inh inconclusive, HepG2 tox -37% and IL1B secr inh 46.
Cc1ccc(S(=O)(=O)Nc2ccccc2-c2ccccc2)cc1 was read as DT40 TDP1 no CPT 2.6µM*, TDP1 cell CPT 2.6µM*, TGFb SMAD3 inh -12%, TDP1 block -8%, HepG2 tox -9% and IL1B secr inh 31.
For CN1C2=CC=CC=CC2=[N+](C)C12C([N+](=O)[O-])=CC(=[N+]([O-])[O-])C=C2[N+](=O)[O-] (stereo not given) the results were DT40 TDP1 no CPT 2.1µM*, TDP1 cell CPT inconclusive, TGFb SMAD3 inh inconclusive and HepG2 tox -32%.
Screening Cc1ccc(OCC(=O)Nc2ccc3nc(SCC(=O)N4CCCC4)sc3c2)cc1C returned DT40 TDP1 no CPT 23µM*, TDP1 cell CPT -95%, TGFb SMAD3 inh -3%, TDP1 block 8% and HepG2 tox -2%.
Screening Cc1ccc(C2Cc3cc(O)c(O)cc3CN2)cc1 (stereo not given) returned DT40 TDP1 no CPT 16µM*, TDP1 cell CPT 15µM*, TGFb SMAD3 inh -18%, HepG2 tox -52% and IL1B secr inh 13.
For COc1cccc(C2c3c(ncn(-c4ccccc4C)c3=N)Oc3ccc4ccccc4c32)c1 (stereo not given) the results were TDP1 block 4%.
`CSc1ccc(Cl)c(C(=O)NNC(=O)c2cccs2)c1` gave DT40 TDP1 no CPT -17%, TDP1 cell CPT 6%, TGFb SMAD3 inh 8%, TDP1 block 0%, HepG2 tox 1% and IL1B secr inh -19.
`CNc1nc(SCc2ccc(C)cc2)nc2c1CCCC2` gave DT40 TDP1 no CPT inconclusive, TDP1 cell CPT -15%, TGFb SMAD3 inh 16µM*, TDP1 block 2%, HepG2 tox -4% and IL1B secr inh -10.
Screening CCN1c2ccccc2N(C)C1(C)c1ccccc1 (stereo not given) returned DT40 TDP1 no CPT 3.7µM*, TDP1 cell CPT 3.7µM*, TGFb SMAD3 inh 8.9µM*, TDP1 block 8%, HepG2 tox -102% and IL1B secr inh 5.
`CC(C)CC(=O)N1CCN(Cc2ccc(Cl)cc2)CC1` gave DT40 TDP1 no CPT inconclusive, TDP1 cell CPT -3%, TGFb SMAD3 inh -15%, HepG2 tox 2% and IL1B secr inh -18.
CCc1nnc(N/N=C/c2c(Cl)cccc2Cl)n1N was read as DT40 TDP1 no CPT -5%, TDP1 cell CPT -16%, TGFb SMAD3 inh inconclusive, TDP1 block 4%, HepG2 tox -100% and IL1B secr inh 14.
`O=[N+]([O-])c1ccc(C=NNC(=S)Nc2ccc(F)cc2)cc1` gave DT40 TDP1 no CPT 2.9µM*, TDP1 cell CPT 1.5µM*, TGFb SMAD3 inh 0%, HepG2 tox 4% and IL1B secr inh 0.
`S=C(NCCc1ccccc1)Nc1ccc(Cl)cc1` gave DT40 TDP1 no CPT 4.6µM*, TDP1 cell CPT 21µM*, TGFb SMAD3 inh inconclusive, TDP1 block 3%, HepG2 tox -45% and IL1B secr inh 0.
Screening COc1ccc(OC)c(NC(=O)c2cc(-c3cc(C)c(C)cc3O)n[nH]2)c1 returned DT40 TDP1 no CPT inconclusive, TDP1 cell CPT 0%, TGFb SMAD3 inh inconclusive, HepG2 tox -53% and IL1B secr inh -17.
`CC1CCN(CC2CCN(C(=O)Nc3ccc(Br)cc3F)CC2)CC1` gave DT40 TDP1 no CPT -18%, TDP1 cell CPT -10%, TGFb SMAD3 inh 9%, TDP1 block -7% and HepG2 tox -13%.
For CN(c1ccccc1)S(=O)(=O)c1ccc(NC(=O)c2ccc(F)cc2)cc1 the results were DT40 TDP1 no CPT inconclusive, TDP1 cell CPT -12%, TGFb SMAD3 inh inconclusive, HepG2 tox 2% and IL1B secr inh -86*.
Screening Cc1ccccc1OCC(=O)Nc1cc(-c2cccc(Br)c2)nn1-c1ccccc1 returned DT40 TDP1 no CPT inconclusive, TDP1 cell CPT inconclusive, TGFb SMAD3 inh -1%, TDP1 block 8% and HepG2 tox -2%.

Screens deposited in PubChem by National Center for Advancing Translational Sciences (NCATS).
